Test results from PubChem BioAssay AID540361 (National Center for Advancing Translational Sciences (NCATS), 2011).
Results filed as inconclusive are left out. Unmarked numbers belong to inactive results. Calls follow the shape of the dose curve; as a rule, active = well fitted curve in the direction sought with a large enough effect; inconclusive = small, poorly fitted or top-dose-only effect, or another doubt; inactive = no such curve, though single readings can be large or run the other way.

The compounds below were run against Alpha-galactosidase A (Homo sapiens) (UniProt P06280) (assay: Activators of Human alpha-Glucosidase as a Potential Chaperone Treatment of Pompe Disease: Alpha-Galactosidase Counter Screen). Settings: purified human alpha-galactosidase, 4-MU fluorogenic substrate; series mostly up to 57.1 µM; activity change, negative = inhibition: at the top concentration.
Text: Alpha-glucosidase is responsible for hydrolysis of terminal, non-reducing 1,4-linked alpha-D-glucose residues with release of alpha-D-glucose. It is a lysosomal hydrolase that is required for the degradation of a small percentage (1-3%) of cellular glycogen in human. Deficiency of this enzyme results in glycogen-storage disease type II (GSDII), also referred to as Pompe disease, an autosomal recessive disorder. Structurally normal glycogen is accumulated in lysosomes and cytoplasm in affected patients, primarily in muscle tissues. Excessive glycogen storage within lysosomes may interrupt normal functioning of other organelles and leads to cellular injury. In turn, this leads to enlargement and dysfunction of the entire organ involved (eg, cardiomyopathy and muscle weakness). It has reported that the improper folding and trafficking of alpha-glucosidase resulting from the genetic mutations may account for a significant number of Pompe patients. […] After screening for activators for alpha-glucosidase, we used this counter screen against alpha-galactosidase to test for specificity of the hits. NIH Chemical Genomics Center [NCGC] NIH Molecular Libraries Probe Production Centers Network [MLPCN] MLPCN Grant: MH086442-01 Assay Submitter (PI): Wei Zheng
This is a fluorogenic enzyme assay with 4-methylumbelliferyl-[…] as the substrate and human alpha-galactosidase as the enzyme preparation. Upon the hydrolysis of this fluorogenic substrate, the resulting product, 1. 4-methyllumbelliferone, can be excited at 365 nm and emits at 440 nm which can be detected by a standard fluorescence plate reader. Data were normalized to the controls for basal activity (without enzyme) and 100% activity (with enzyme). In the AC50 values were determined from concentration-response data modeled with the standard Hill equation. Assay buffer: 50 mM citric acid (titrated with potassium phosphate to pH 5.0), 0.005% Tween-20, pH 5.0. (pH 5.0 is an optimal condition for this enzyme assay) 1536-well assay protocol for the human alpha-galactosidase: (1) Add 2 ul/well of enzyme (4 nM final) (2) Add 23 nL compounds in DMSO solution. The final titration was 0.7 nM to 77 uM. (3) Add 1 ul of substrate (400 uM final) (4) Incubate at room temperature for 20 min. (5) Add 2 ul stop solution (1M NaOH and 1M Glycine mixture, pH 10) (6) Detect the assay plate in a ViewLux plate reader (PerkinElmer) with Ex=365 nm and Em=440nm. Keywords: Alpha-glucosidase, Pompe Disease, pharmacological chaperone, chaperone therapy, high throughput screening, alpha-glucosidase inhibitor, MLSMR, MLSCN, NIH Roadmap, qHTS and NCGC

Alpha-galactosidase A (Homo sapiens), sequence (P06280 whole entry, looked up): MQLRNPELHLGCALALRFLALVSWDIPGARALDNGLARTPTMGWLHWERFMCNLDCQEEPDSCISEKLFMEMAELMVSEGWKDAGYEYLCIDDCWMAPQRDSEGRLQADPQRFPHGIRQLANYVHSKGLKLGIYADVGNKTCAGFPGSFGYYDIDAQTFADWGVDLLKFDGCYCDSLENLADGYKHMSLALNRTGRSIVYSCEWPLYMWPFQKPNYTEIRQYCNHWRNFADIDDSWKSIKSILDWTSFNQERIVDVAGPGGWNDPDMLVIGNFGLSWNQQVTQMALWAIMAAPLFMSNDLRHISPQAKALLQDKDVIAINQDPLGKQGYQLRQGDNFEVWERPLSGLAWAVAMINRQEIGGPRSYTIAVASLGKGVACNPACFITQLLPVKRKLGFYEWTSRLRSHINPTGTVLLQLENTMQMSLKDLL

| SMILES | activity change, negative = inhibition |
| --- | --- |
| O=S(=O)(c1ccc(Cl)cc1)N1CCN(c2nc(-c3cccs3)nc3ccccc23)CC1 | 0% |
| c1csc(-c2nc(NCC3CCCO3)c3ccccc3n2)c1 (stereo unspecified) | 0% [at 48.8 µM] |
| CCCN1CNc2c(c(=O)[nH]c(=S)n2CCc2ccsc2)C1 | 0% |
| CCCN1CNc2c(c(=O)[nH]c(=S)n2CCc2cccc(C)c2C)C1 | 0% |
| COc1ccc(CCn2c(=S)[nH]c(=O)c3c(C)cc(C)nc32)cc1OC | 19.6% |
| COc1ccc(CCn2c(=S)[nH]c(=O)c3nccnc32)cc1OC | 0% |
| CCCN1CNc2c(c(=O)[nH]c(=O)n2CCc2ccc(OC)c(OC)c2)C1 | 0.385% |
| COc1ccc(C#Cc2cnc(Cl)c3cncnc23)cc1OC | 3.52% [at 48.8 µM] |
| COc1ccc(CCn2c3c(c(=O)[nH]c2=S)CN(C)CN3)cc1OC | 0% |
| CCCN1CNc2c(c(=O)[nH]c(=S)n2Cc2ccc(OC)c(OC)c2)C1 | 0% |
| COc1ccc(CCc2c[nH]c(=O)c3cncnc23)cc1OC | -5.98% |
| CCCN1CNc2c(c(=O)[nH]c(=S)n2CCc2ccc3c(c2)OCCO3)C1 | 0% |
| COc1ccc(C#Cc2c[nH]c(=O)c3cncnc23)cc1OC | -8.98% |
| CCCN1CNc2c(c(=O)[nH]c(=S)n2CCC(C)(C)C)C1 | 0% |
| CCCN1CNc2c(c(=O)[nH]c(=S)n2CCc2cc(C)ccc2C)C1 | 0% |
| O=S(=O)(c1ccc(Cl)cc1)N1CCN(c2nc(Nc3cc(Cl)ccc3O)nc3ccccc23)CC1 | 0% [at 48.8 µM] |
| COc1ccc(CCn2c3c(c(=O)[nH]c2=S)CN(C(C)C)CN3)cc1OC | 0% |
| CCCN1CNc2c(c(=O)[nH]c(=S)n2CCc2c(C)cccc2C)C1 | 0% |
| COc1ccc(CCn2c3c(c(=O)[nH]c2=S)CN(c2ccccc2)CN3)cc1OC | 0% |
| CCCN1CNc2c(c(=O)[nH]c(=S)n2CCc2ccc(C)c(C)c2)C1 | 0% |
| OCCNc1nc(-c2cccs2)nc2ccccc12 | 0% |
